In the supplement of paper PMC10338343:
± gives the standard deviation.

What follows are sequences tested on MILI (PIWIL2) piRISC loaded with piRNA #1 (26 nt) (assay: pre-steady-state target cleavage rate (min^-1); guide: piRNA #1 5'p-UGAGGUAGUAGGUUGUAUAGUAUCCA; MIWI and MILI are mouse PIWI proteins and EfPiwi is from a freshwater sponge; tags in brackets are library labels; higher = faster piRNA-guided slicing of the target). Settings: auxiliary factor: 500 nM mouse GTSF1.
Summary of the method: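 Reactions were run for 0–8 or 0–960 min at 33 °C in HEPES–potassium acetate buffer, combining 1 nM active affinity-purified piRISC with one synthetic guide, […] transcribed, DNA-blocked target RNA library and, in some cases, 500 nM GTSF1 partner protein. Sequencing of uncleaved targets followed, with normalisation to depth and to weakly complementary targets. Three trials were pooled, k3 was capped at 0.0001 min^-1, and the pre-steady-state cleavage rate was taken from a burst-and-steady-state fit.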
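Further: 1 nM active piRISC with 0.1 nM target library at 33 °C single turnover.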

| Sequence | pre-steady-state target cleavage rate |
| --- | --- |
| GGAGACCAUACUAAACAACCAACUACCUCA | 0.00724 ± 0.003 |
| GGAGACCUUACUAUACUAGCUACUACCUCA | 0.171 ± 0.012 |
| GGAGACCUAUGUAUAAAACCUACUACCUCA | 0.0488 ± 0.0094 |
| GGAGACCUAUGAUUACAACCGUACUACCUCA | 0.00334 ± 0.0031 |
| GGAGACCUAACUAUACAACCUACUAACCUCA | 0.187 ± 0.028 |
| GGAGACCUUACUAAACAACCUAGUACCUCA | 0.0259 ± 0.0068 |
| GGAGACCUAUGUAUACAACCUACUAACUCA | 0.0355 ± 0.0081 |
| GGAGACCUAUGAUUUCAACCUACAACCUCA | 0.00341 ± 0.0021 |
| GGAGACCUUACUAAUCAACCUACUACCUCA | 0.11 ± 0.016 |
| GGAGACCUAUGUAUACAAGCUACUAGCUCA | 0.0122 ± 0.0045 |
| GGAGACCUAACUAUUCAACCUACUACCACA | 0.118 ± 0.022 |
| GGAGACCUUACUAUACAAGCUUCUACCUCA | 0.036 ± 0.0065 |
| GGAGACCUAUGUAUACAACCUUCUACCUCA | 0.00351 ± 0.0017 |
| GGAGACCUAACAAUUCAACCUACUACCUCA | 0.0406 ± 0.013 |
| GGAGACCUAUGAAAACAACCUACUAGCUCA | 0.00432 ± 0.0025 |
| GGAGACCUUUCUAUACAACCUACUAGCUCA | 0.0622 ± 0.013 |
| GGAGACCUAUGAAUACAACCUACGACCUCA | 0.0047 ± 0.0026 |
| GGAGACCUAUCUAUACAACCUAACUACCUCA | 0.00833 ± 0.0023 |
| GGAGACCUAUCUAUACAACCUAGAACCUCA | 0.00829 ± 0.0026 |
| GGAGACCUAUCGUAUACAACCUACUACCUCA | 0.057 ± 0.011 |
| GGAGACCUUACUAUACAAGGAUGAUGGAGA [g13:g22:cont:t1A] | < 0.0001 |
| GGAGACCUUACUAUAGAACCUACUACCACA | 0.0558 ± 0.012 |
| GGAGACCUUACUAAACAACCUACUACCACA | 0.128 ± 0.017 |
| GGAGACCUUAUAUACAACCUACUACCUCA | 0.0314 ± 0.0072 |
